From the supplement of paper PMC9023506 come the findings set out here.

Counter-ions that a name gives are not always drawn.

The first experiment relates to Danio rerio larvae (5 dpf). Kind of experiment: habituation to 1-s acoustic pulses, difference vs DMSO (percentage points (treated minus DMSO)); higher = more of the behaviour than the DMSO vehicle control. The note with it: 10 µM; exposure time: 3 h pre-incubation + 3 h imaging. In outline: (§1)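 5-dpf wild-type zebrafish larvae in 96-well ProxiPlates were exposed to library drugs at 10 µM (diluted 1000× from DMSO stocks into egg water). There were 48 larvae per drug, exposed 3 h before and 3 h during imaging at 28.5 °C. Images taken every 6 s covered a 3-h program of rest, moving coloured lines and acoustic pulses, and an ImageJ macro scored movement and upper-half location. Each behaviour score is the treated-group mean minus the DMSO vehicle mean, in percentage points.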
As for `CCCc1nc2c(C)cc(-c3nc4ccccc4n3C)cc2n1Cc1ccc(-c2ccccc2C(=O)O)cc1` [Telmisartan], the “habituation to 1-s acoustic pulses” value is -0.195.

With `CN(C)CC/C=C1/c2ccccc2COc2ccc(CC(=O)O)cc21` [Olopatadine hydrochloride], the “habituation to 1-s acoustic pulses” value is 0.997.

In the case of `O=C(O)CCCc1ccccc1` [Sodium 4-Phenylbutyrate], the “habituation to 1-s acoustic pulses” value is -4.19.

Take `CCOc1nc2cccc(C(=O)O)c2n1Cc1ccc(-c2ccccc2-c2noc(=O)[nH]2)cc1` [Azilsartan]: the “habituation to 1-s acoustic pulses” value turned out to be 6.99.

As for `C/C(O)=C(\C#N)C(=O)Nc1ccc(C(F)(F)F)cc1` [Teriflunomide], the “habituation to 1-s acoustic pulses” value is -1.26.

In the case of `Nc1cc(N2CCCCC2)nc(N)[n+]1[O-]` [Minoxidil], the “habituation to 1-s acoustic pulses” value came to 5.2.

Consider `CCCc1nn(C)c2c(=O)[nH]c(-c3cc(S(=O)(=O)N4CCN(C)CC4)ccc3OCC)nc12` [Sildenafil citrate], for which the “habituation to 1-s acoustic pulses” value is -2.79.

On to `CC(C)c1ccc2oc3nc(N)c(C(=O)O)cc3c(=O)c2c1` [Amlexanox], for which the “habituation to 1-s acoustic pulses” value is -1.39.

As to `NC(=O)OCC(COC(N)=O)c1ccccc1` [Felbamate], the “habituation to 1-s acoustic pulses” value was found to be 2.95.

Turning to `Cc1ccc(-c2cc(C(F)(F)F)nn2-c2ccc(S(N)(=O)=O)cc2)cc1` [Celecoxib], the “habituation to 1-s acoustic pulses” value is -9.42.

In the case of `CCOC(=O)c1ncn2c1CN(C)C(=O)c1cc(F)ccc1-2` [Flumazenil], the “habituation to 1-s acoustic pulses” value was -2.91.

`CC(=O)S[C@@H]1CC2=CC(=O)CC[C@]2(C)[C@H]2CC[C@@]3(C)[C@@H](CC[C@@]34CCC(=O)O4)[C@H]12` [Spironolactone]: the “habituation to 1-s acoustic pulses” value was -0.287.

`CO[C@H]1/C=C/O[C@@]2(C)Oc3c(C)c(O)c4c(O)c(c5c(nc6cc(C)ccn65)c4c3C2=O)NC(=O)/C(C)=C\C=C\[C@H](C)[C@H](O)[C@@H](C)[C@@H](O)[C@@H](C)[C@H](OC(C)=O)[C@@H]1C` [Rifaximin]: the “habituation to 1-s acoustic pulses” value is -3.04.

In the case of `CCCCC(=O)N(Cc1ccc(-c2ccccc2-c2nnn[nH]2)cc1)[C@H](C(=O)O)C(C)C` [Valsartan], the “habituation to 1-s acoustic pulses” value stood at 2.82.

For another experiment, the system named is Danio rerio larvae (5 dpf). Kind of experiment: excitability to 1-s acoustic pulses, difference vs DMSO (percentage points (treated minus DMSO)); higher = more of the behaviour than the DMSO vehicle control. The conditions noted are these: 10 µM; exposure time: 3 h pre-incubation + 3 h imaging. In outline:
as §1
On to `O=C(O)C[C@H](O)C[C@H](O)/C=C/c1c(C2CC2)nc2ccccc2c1-c1ccc(F)cc1` [Pitavastatin calcium], for which the “excitability to 1-s acoustic pulses” value turned out to be 0.628.

In the case of `CCOc1nc2cccc(C(=O)O)c2n1Cc1ccc(-c2ccccc2-c2noc(=O)[nH]2)cc1` [Azilsartan], the “excitability to 1-s acoustic pulses” value was -0.616.

For the compound `CN1CC[C@@H](NC(=O)Nc2ccc(C#N)cc2)C[C@@H]1c1nc2ccccc2[nH]1`, the “excitability to 1-s acoustic pulses” value is 7.99.

On to `CC(C)c1ccc2oc3nc(N)c(C(=O)O)cc3c(=O)c2c1` [Amlexanox], for which the “excitability to 1-s acoustic pulses” value came to 6.32.

Take `OC(CNCC(O)C1CCc2cc(F)ccc2O1)C1CCc2cc(F)ccc2O1` (stereo not drawn) [Nebivolol hydrochloride]: the “excitability to 1-s acoustic pulses” value turned out to be 15.9.

Take `CC(=O)Oc1ccccc1C(=O)O` [Aspirin]: the “excitability to 1-s acoustic pulses” value turned out to be 10.2.

With `CC(CCc1ccc(O)cc1)NCCc1ccc(O)c(O)c1` (stereo not drawn) [Dobutamine hydrochloride], the “excitability to 1-s acoustic pulses” value stood at 5.75.

Take `CC(=O)S[C@@H]1CC2=CC(=O)CC[C@]2(C)[C@H]2CC[C@@]3(C)[C@@H](CC[C@@]34CCC(=O)O4)[C@H]12` [Spironolactone]: the “excitability to 1-s acoustic pulses” value was 1.36.

Regarding `CN1CCC[C@@H]1Cc1c[nH]c2ccc(CCS(=O)(=O)c3ccccc3)cc12` [Eletriptan hydrobromide], the “excitability to 1-s acoustic pulses” value was 3.9.

For the compound `CCCCc1nc(Cl)c(CO)n1Cc1ccc(-c2ccccc2-c2nnn[nH]2)cc1` [Losartan potassium], the “excitability to 1-s acoustic pulses” value stood at 5.58.

As for `Clc1ccc2nsnc2c1NC1=NCCN1` [Tizanidine hydrochloride], the “excitability to 1-s acoustic pulses” value is 3.69.

For another experiment, the system named is Danio rerio larvae (5 dpf). Briefly: activity during period 15 (no stimuli), difference vs DMSO (percentage points (treated minus DMSO)); higher = more of the behaviour than the DMSO vehicle control. The conditions noted are these: 10 µM; exposure time: 3 h pre-incubation + 3 h imaging. In outline:
as §1
Turning to `CCCc1nc2c(C)cc(-c3nc4ccccc4n3C)cc2n1Cc1ccc(-c2ccccc2C(=O)O)cc1` [Telmisartan], the “activity during period 15” value is -7.63.

As for `CN(C)CC/C=C1/c2ccccc2COc2ccc(CC(=O)O)cc21` [Olopatadine hydrochloride], the “activity during period 15” value is -6.62.

As for `CCOC(=O)[C@H](CCc1ccccc1)N[C@H]1CCc2ccccc2N(CC(=O)O)C1=O` [Benazepril hydrochloride], the “activity during period 15” value turned out to be 4.55.

In the case of `O=C(NCC1CCCCN1)c1cc(OCC(F)(F)F)ccc1OCC(F)(F)F` (stereo not drawn) [Flecainide acetate], the “activity during period 15” value is -6.75.

Consider `O=C(O)CCCc1ccccc1` [Sodium 4-Phenylbutyrate], for which the “activity during period 15” value stood at 0.951.

Regarding `O=C(O)C[C@H](O)C[C@H](O)/C=C/c1c(C2CC2)nc2ccccc2c1-c1ccc(F)cc1` [Pitavastatin calcium], the “activity during period 15” value was -4.44.

In the case of `C/C(O)=C(\C#N)C(=O)Nc1ccc(C(F)(F)F)cc1` [Teriflunomide], the “activity during period 15” value worked out at 10.3.

With `CCCc1nn(C)c2c(=O)[nH]c(-c3cc(S(=O)(=O)N4CCN(C)CC4)ccc3OCC)nc12` [Sildenafil citrate], the “activity during period 15” value is -20.2.

For `CC(C)c1ccc2oc3nc(N)c(C(=O)O)cc3c(=O)c2c1` [Amlexanox], the “activity during period 15” value was 7.93.

As for `OC(CNCC(O)C1CCc2cc(F)ccc2O1)C1CCc2cc(F)ccc2O1` (stereo not drawn) [Nebivolol hydrochloride], the “activity during period 15” value came out at 14.

As for `CCOc1ccccc1OCCN[C@H](C)Cc1ccc(OC)c(S(N)(=O)=O)c1` [Tamsulosin hydrochloride], the “activity during period 15” value was found to be 2.6.

Turning to `NC(=O)OCC(COC(N)=O)c1ccccc1` [Felbamate], the “activity during period 15” value worked out at 0.376.

For the compound `OCCOCCN1CCN(C2=Nc3ccccc3Sc3ccccc32)CC1` [Quetiapine hemifumarate], the “activity during period 15” value turned out to be 16.8.

As for `C=C1[C@H](CO)[C@@H](O)C[C@@H]1n1cnc2c(=O)[nH]c(N)nc21` [Entecavir], the “activity during period 15” value was -0.773.

On to `CCOC(=O)c1ncn2c1CN(C)C(=O)c1cc(F)ccc1-2` [Flumazenil], for which the “activity during period 15” value was 11.9.

As for `CO[C@H]1/C=C/O[C@@]2(C)Oc3c(C)c(O)c4c(O)c(c5c(nc6cc(C)ccn65)c4c3C2=O)NC(=O)/C(C)=C\C=C\[C@H](C)[C@H](O)[C@@H](C)[C@@H](O)[C@@H](C)[C@H](OC(C)=O)[C@@H]1C` [Rifaximin], the “activity during period 15” value was -11.6.

Take `CCCC1O[C@@H]2C[C@H]3[C@@H]4CCC5=CC(=O)C=C[C@]5(C)[C@H]4[C@@H](O)C[C@]3(C)[C@]2(C(=O)CO)O1` (stereo partly drawn) [Budesonide]: the “activity during period 15” value worked out at 5.26.

As to `CC(C)c1nc(CN(C)C(=O)N[C@H](C(=O)N[C@@H](Cc2ccccc2)C[C@H](O)[C@H](Cc2ccccc2)NC(=O)OCc2cncs2)C(C)C)cs1` [Ritonavir], the “activity during period 15” value was -8.67.
